In the library only some 5% were active in any assay of this set; here they are far more common.
VACV mCherry inh: vaccinia inhibition (mCherry reporter). Vaccinia virus mCherry reporter infection, fluorescence. Potency, µM (titrated, usually from 36.5 µM), for the others: at the highest dose activity change, negative = inhibition, hits mostly inhibitors. 310,000 tested, 0.63% active. AID 720579; calls by dose curve; tested in A549 cells; note: potency is the fitted concentration of half-maximal effect; nearly all actives have a fitted effect of over 35% in size
TbPYK inhibitor: T. brucei pyruvate kinase inhibition. Q57TT1. 410,000 tested, 0.12% active. Potency, µM (titrated, usually from 76.8 µM), inactives show top-dose activity, negative = inhibition, actives largely listed as inhibitors. TbPYK enzyme, Kinase-Glo Plus ATP luminescence, 45 min. AID 624173; note: potency is the fitted concentration of half-maximal effect; nearly all actives have a fitted effect of over 50% in size
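T. brucei PYK with substrate was exposed to pin-transferred compounds across a concentration series, then started with 130 uM ADP (final). After 45 min at room temperature, Kinase-Glo Plus luminescence was read, normalized and curve-fitted.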
HCMV antiviral: blocks human cytomegalovirus replication; 410,000 tested, 4.5% active; AID 1259415; HFF cells, HCMV-luciferase reporter, 72 h; stronger effect = lower value; activity change, negative = inhibition, % at 57.5 µM; in the data active = activity change below about -60%; inconclusive = no clear call, values can overlap the other calls; inactive = above about -39%
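After 16 h attachment at 37C, HFF cells received test compound and HCMV-luciferase (1 PFU/cell); reporter luminescence read 72 h later, data normalized against buffer-only and known inhibitor Salinomycin.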
LmPK inhibitor: LmPK (Leishmania mexicana) enzyme inhibition. Q27686. purified LmPK, Kinase-Glo ATP luminescence, 1 h. Potency, µM (series often up to 57.5 µM), inactives show top-dose activity change, negative = inhibition, hits mostly inhibitors. 290,000 tested, 0.37% active; note: potency is the fitted concentration of half-maximal effect
Target sequence (Q27686 whole entry, looked up): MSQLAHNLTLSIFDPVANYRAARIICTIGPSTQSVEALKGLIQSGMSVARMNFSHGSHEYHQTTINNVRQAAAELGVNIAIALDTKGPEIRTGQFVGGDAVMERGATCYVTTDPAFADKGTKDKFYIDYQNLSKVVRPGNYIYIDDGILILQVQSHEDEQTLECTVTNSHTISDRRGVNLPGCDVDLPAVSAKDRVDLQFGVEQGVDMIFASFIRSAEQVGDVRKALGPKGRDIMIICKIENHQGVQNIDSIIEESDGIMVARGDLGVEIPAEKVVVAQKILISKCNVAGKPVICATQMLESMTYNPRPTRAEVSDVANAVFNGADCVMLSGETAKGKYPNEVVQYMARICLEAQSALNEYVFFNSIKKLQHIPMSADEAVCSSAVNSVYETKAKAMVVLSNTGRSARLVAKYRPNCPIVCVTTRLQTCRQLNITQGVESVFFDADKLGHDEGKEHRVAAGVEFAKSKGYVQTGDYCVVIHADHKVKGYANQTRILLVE
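qHTS format; LmPK 0.1 nM; substrates PEP 0.5 mM and ADP 0.1 mM. One-hour room-temperature incubation, then coupled luciferase luminescence; 0.5 nM enzyme wells mark activation.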
Vaccinia Venus: vaccinia inhibition (Venus reporter); 330,000 tested, 0.46% active; Vaccinia virus Venus reporter expression, fluorescence; Potency, µM (highest dose often 36.5 µM), for the others: top-dose activity change, negative = inhibition, hits mostly inhibitors; AID 720580; calls by dose curve; tested in A549 cells; note: potency is the fitted concentration of half-maximal effect; nearly all actives have a fitted effect of over 30% in size
* = called active by the depositor; i = inactive; ? = inconclusive; · = no result given; [ ] = dose if it differs, or a comment. Unless noted, calls come from the whole dose curve; as a rule, active = well fitted curve in the direction sought with a large enough effect; inconclusive = small, poorly fitted or top-dose-only effect, or another doubt; inactive = no such curve, though single readings can be large; an effect the other way counts as inactive or inconclusive. % is set by controls: 0 for no effect and ±100 for the full control effect.

SMILES | VACV mCherry inh | TbPYK inhibitor | HCMV antiviral | LmPK inhibitor | Vaccinia Venus
O=C(CCS(=O)(=O)c1ccc(Br)cc1)Nc1ccc(F)cc1F | -5% | -5% | -11 | · | -8%
N=c1n(CCN2CCCCC2)c2ccccc2n1CC(O)c1ccc(Cl)c(Cl)c1 (stereo unspecified) | ? | 1% | -97* | 7% | 11µM*
Cc1ccc(C)c(NC(=O)c2cnn(-c3ccc(F)cc3F)c2C2CCNCC2)c1 | -2% | -5% | 12 | · | -3%
Cc1ccc(-n2ncc3c(N4CCCCC4)ncnc32)cc1 | -13% | -15% | -101* | · | -1%
O=C(O)C1=C[C@H](c2csc3ccccc23)C[C@H](OCc2ccc(CO)cc2)O1 | i | -1% | 5 | 4% | 3%
O=C(CNC(=O)OCc1ccccc1)NCC(=O)NC(Cc1c[nH]c2ccccc12)C(=O)O (stereo unspecified) | 4% | 0% | -21 | · | -4%
O=C(O)c1cc[c]([Hg][Cl])cc1 | i | 18µM* | · | · | -7%
O=C(COc1ccc(F)cc1)Nc1ccc2nc(SCC(=O)N3CCCC3)sc2c1 | -11% | -11% | -21 | · | -10%
CCOc1ccc(-c2nc(CSCC(=O)NCc3ccc(C)cc3)c(C)o2)cc1 | -15%[7.34 µM] | -5% | -69* | · | -15%[7.34 µM]
Cc1cc2cc(CN(CC3CCCO3)C(=S)NCc3ccco3)c(=O)[nH]c2cc1C (stereo unspecified) | -6% | 1% | -23 | 1% | -16%
COc1cc2c(C(=O)N(C)c3cc(Cl)ccc3OC)cn(CC(C)C)c(=O)c2cc1OC | -8% | 1% | -61* | · | 0%
CCCN(CC(=O)Nc1ccc(Cl)cc1Cl)C(=O)/C=C/c1ccco1 | -18% | -5% | -66* | -3% | -10%
CCn1cc(C(=O)OCC(=O)NCc2ccccc2Cl)c(=O)c2ccc(C)nc21 | -22% | 2% | -102* | 7% | -21%
CCn1c(Nc2ccccc2Cl)nc2ccccc21 | -5% | -8% | -6 | -4% | -5%
CC(=O)COc1c(-c2ccco2)oc2ccccc2c1=O | · | -1% | 18 | -5% | ·
CC(=O)C1(C)CCC2C3C=C(C)C4=CC(=O)CCC4(C)C3CCC21C (stereo unspecified) | -1% | -5% | -14 | · | -14%
Cc1onc(-c2ccccc2)c1C(=O)N/N=C/C(Br)=C/c1ccccc1 | ? | -3% | -70* | 2% | -15%
Cc1ccc(C(=O)Nc2nc3ccccc3[nH]2)cc1 | i | -13% | -84* | ? | ?
CCOc1ccc(-n2c(-c3ccc(OC)cc3)c[n+]3c2CCCCC3)cc1 | i | -9% | -99* | -3% | -17%
O=C1C2=C(Nc3ccccc3SC2c2ccc(Cl)c(Cl)c2)c2ccccc21 (stereo unspecified) | ? | -2% | -100* | · | ?
CCc1cccc(C)c1NC(=O)Cn1c(=O)n(-c2cccc(C)c2)c(=O)c2c1c1cc(C)ccc1n2C | -17% | 3% | 17 | · | -28%
CCCCNS(=O)(=O)c1ccc2nc(SCC(N)=O)[nH]c2c1 | · | -5% | -13 | -1% | ·
CCn1nc(/C=C/c2ccccc2)nc2c(=O)n(C)c(=O)nc1-2 | 2.5µM* | -10% | -96* | 5% | 2.8µM*
C=C1CC2C(CCC3(C)C2CCC3(O)C(C)=O)C2(C)CCC(=O)C=C12 (stereo unspecified) | -12% | 2% | -79* | 3% | ?
COc1ccc(C2CC(c3cccs3)=NN2C(=O)CCl)cc1OC (stereo unspecified) | ? | 1% | -97* | 4% | -22%
SMILES | VACV mCherry inh | TbPYK inhibitor | HCMV antiviral | LmPK inhibitor | Vaccinia Venus
Cc1ccnc(NC(=O)C2CCC(CNc3c(N4CCCC4)c(=O)c3=O)CC2)c1 (stereo unspecified) | -7% | 2% | -75* | 5% | -22%
CC(=O)OC1C[C@H](O[C@@H]2C(O)C[C@H](O[C@@H]3C(O)C[C@@H](OC4CC[C@]5(C)C(CCC6C5CC(O)[C@@]5(C)C(C7=CC(=O)OC7)CC[C@@]65O)C4)OC3C)OC2C)O[C@H](C)[C@H]1O[C@H]1OC(CO)C(O)C(O)C1O (stereo partly specified) | · | 1% | · | · | ·
COc1cccc(OC)c1OCCCCN1CCCCC1 | · | 9% | 28 | 0% | ·
N#CC(C#N)=NNc1ccc([N+](=O)[O-])cc1 | -2% | -12% | -91* | -6% | 31%
COC(=O)C1=C(C)NC2=C(C(=O)CCC2)C1c1cn(Cc2ccc(Cl)cc2Cl)nc1-c1ccccc1 (stereo unspecified) | -16% | 1% | -61* | 1% | -20%
COc1ccc2c(c1)c(/C=N/Nc1nc3ccccc3[nH]1)c(C)n2C | ? | ? | -101* | 2% | -22%
COc1cccc(C(=O)OCCN2CCCCC2)c1 | · | 0% | -100* | 0% | -3%
Cc1ccc(-n2ncc(C(=O)NCCN3CCc4ccccc4C3)c2C2CCNCC2)cc1C | -16% | 2% | -24 | · | -9%
Cc1cc(C)c2nc(NC(=O)c3ccc(S(=O)(=O)N4CCc5ccccc54)cc3)sc2c1 | -12% | -10% | -30 | · | -11%
O=C(N/N=C(\CC(=O)c1cccs1)C(F)(F)F)c1ccncc1 | ? | 0% | -76* | 6% | 14%
COC(=O)c1c(CCl)noc1C(=O)NCC1CCCO1 (stereo unspecified) | ? | -4% | -4 | -3% | ?
CCN1C(=O)c2cccc3c(Cl)ccc1c23 | · | 1% | 83 | -8% | ·
CCOC(=O)c1c(C)oc2nc(C)nc(NCC3CCN(Cc4ccccc4C)CC3)c12 | -20% | 4% | -104* | · | -4%
CCn1nc(-c2cccs2)nc2c(=O)n(C)c(=O)nc1-2 | · | -5% | · | -13% | 0.79µM*
Cc1onc(-c2ccccc2)c1C(=O)N/N=C/c1cc(Br)c(O)c(Br)c1 | ? | 7% | 2 | -4% | ?
CCN(Cc1ccccc1)C(=S)NC(=O)c1ccccc1Br | -13% | -11% | ? | -4% | -15%
O=C(Nc1ccc2c(c1)CCC2)c1ccccc1Br | -19% | -4% | 18 | 0% | -14%
Cc1onc(-c2ccccc2)c1C(=O)Nc1ccc(NC(=O)c2c(-c3ccccc3)noc2C)cc1 | · | 1% | -5 | · | ·
COCCCNc1nnc(Cc2ccc(Cl)cc2)c(=O)[nH]1 | · | -2% | -75* | -2% | ·
CCc1ccc(NS(=O)(=O)c2ccc3oc(=O)c4ncn(CC)c4c3c2)cc1 | -15% | 2% | 0 | · | -11%
Cc1cc2cc(CN(CC3CCCO3)C(=S)Nc3ccccc3)c(=O)[nH]c2cc1C (stereo unspecified) | -22% | -3% | -82* | 0% | ?
COc1ccccc1C(=O)NCCC(=O)Nc1nc2ccccc2[nH]1 | -14% | -3% | 74 | · | ?
O=[N+]([O-])c1ccc(Sc2cccc3cccnc23)c([N+](=O)[O-])c1 | · | -10% | -106* | 1% | ·
CCOc1ccccc1NC(=O)C(C)N1C(=O)c2ccccc2S1(=O)=O (stereo unspecified) | i | 0% | -25 | · | -12%
O=C(CSc1ncnc2sccc12)Nc1ccc(S(=O)(=O)N2CCOCC2)cc1 | ? | -2% | -27 | · | ?
CCOC(=O)c1c(C)oc2nc(C)nc(NCC3CCN(Cc4ccc(C)cc4)CC3)c12 | i | 3% | -3 | · | -17%
Cc1ccccc1-c1nc(CN2CCC(C(=O)NCc3ccco3)CC2)c(C)o1 | · | -2% | · | -2% | ·
CCCc1nc2ccccc2n1CCc1ccccc1 | i | -6% | -74* | 1% | -3%

Screens (PubChem BioAssay)
